Measured values as given in PubChem BioAssay AID1159580 (chemical genetic matrix, 2015).
Several values for one entry are separate records, joined by “and”; a condition that tells them apart may be missing. Equal entries are not always repeated. Screen size: about 5,500 compounds; about 2,000 (36%) were called active. Roughly 18% stayed inconclusive and do not appear here. Rule as the data show it: active = normalized growth mostly below about 0.91 (no sharp cut-off); inconclusive = no clear call, values can overlap the other calls; inactive = mostly above about 0.92. This is one part of the list.

Experiment: chemical genetic growth profiling, strain panel (AID 1159580);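 also: tested at 20 µM; growth read once vehicle control cultures reached saturation at 30 °C; 1 = growth at the plate median or of vehicle wells; lower values mean less growth of the strain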
Conditions: growth OD

Measured: normalized growth

COc1ccc(CCCOc2cc(CCn3ccnc3)ccc2OC)cc1
inactive: S. cerevisiae deletion strains, locus YER002W, strain NOP16, stronger effect = lower value 1.03

CCN(CCCCOC(=O)c1ccc(OC)c(OC)c1)C(C)Cc1ccc(OC)cc1 (stereo not drawn)
inactive: S. cerevisiae deletion strains, locus YAL013W, strain DEP1, stronger effect = lower value 0.982 | S. cerevisiae deletion strains, locus YBR021W, strain FUR4, stronger effect = lower value 0.989 | S. cerevisiae deletion strains, locus YBR229C, strain ROT2, stronger effect = lower value 0.95 | S. cerevisiae deletion strains, locus YCL029C, strain bik1, stronger effect = lower value 0.99 | S. cerevisiae deletion strains, locus YDL035C, strain GPR1, stronger effect = lower value 0.972 | S. cerevisiae deletion strains, locus YDL074C, strain BRE1, stronger effect = lower value 0.987 | S. cerevisiae deletion strains, locus YDL101C, strain DUN1, stronger effect = lower value 0.988 | S. cerevisiae deletion strains, locus YDL134C, strain PPH21, stronger effect = lower value 0.988 | S. cerevisiae deletion strains, locus YDL185W, strain tfp1, stronger effect = lower value 0.991 | S. cerevisiae deletion strains, locus YDL192W, strain arf1, stronger effect = lower value 0.982 | S. cerevisiae deletion strains, locus YDR101C, strain arx1, stronger effect = lower value 0.995 | S. cerevisiae deletion strains, locus YDR150W, strain NUM1, stronger effect = lower value 0.96 | S. cerevisiae deletion strains, locus YDR162C, strain NBP2, stronger effect = lower value 0.977 | S. cerevisiae deletion strains, locus YDR318W, strain mcm21, stronger effect = lower value 0.999 | S. cerevisiae deletion strains, locus YDR388W, stronger effect = lower value 0.998 | S. cerevisiae deletion strains, locus YDR502C, strain sam2, stronger effect = lower value 0.98 | S. cerevisiae deletion strains, locus YEL061C, strain CIN8, stronger effect = lower value 0.979 | S. cerevisiae deletion strains, locus YER110C, stronger effect = lower value 0.963 | S. cerevisiae deletion strains, locus YER155C, strain BEM2, stronger effect = lower value 0.999 | S. cerevisiae deletion strains, locus YER167W, strain BCK2, stronger effect = lower value 0.989 | S. cerevisiae deletion strains, locus YGL078C, strain dbp3, stronger effect = lower value 0.997 | S. cerevisiae deletion strains, locus YGL086W, strain mad1, stronger effect = lower value 0.965 | S. cerevisiae deletion strains, locus YGL248W, strain PDE1, stronger effect = lower value 0.98 | S. cerevisiae deletion strains, locus YGR078C, strain PAC10, stronger effect = lower value 0.995 | S. cerevisiae deletion strains, locus YGR135W, strain pre9, stronger effect = lower value 1.02 | S. cerevisiae deletion strains, locus YGR229C, strain SMI1, stronger effect = lower value 0.978 | S. cerevisiae deletion strains, locus YGR252W, strain gcn5, stronger effect = lower value 0.937 | S. cerevisiae deletion strains, locus YHR030C, strain SLT2, stronger effect = lower value 0.989 and 0.965 | S. cerevisiae deletion strains, locus YHR079C, strain IRE1 (second series), stronger effect = lower value 0.992 | S. cerevisiae deletion strains, locus YHR079C, strain IRE1, stronger effect = lower value 0.956 | S. cerevisiae deletion strains, locus YHR094C, strain hxt1, stronger effect = lower value 0.989 | S. cerevisiae deletion strains, locus YHR129C, strain ARP1, stronger effect = lower value 0.993 | S. cerevisiae deletion strains, locus YHR200W, strain rpn10, stronger effect = lower value 0.992 | S. cerevisiae deletion strains, locus YIL066C, strain RNR3, stronger effect = lower value 0.968 | S. cerevisiae deletion strains, locus YIL073C, strain SPO22, stronger effect = lower value 0.986 | S. cerevisiae deletion strains, locus YIL125W, strain kgd1, stronger effect = lower value 0.985 | S. cerevisiae deletion strains, locus YIR030C, strain dcg1, stronger effect = lower value 0.978 | S. cerevisiae deletion strains, locus YJL095W, strain BCK1, stronger effect = lower value 1.03 and 0.98 | S. cerevisiae deletion strains, locus YJL134W, strain LCB3, stronger effect = lower value 0.979 | S. cerevisiae deletion strains, locus YJL168C, strain set2, stronger effect = lower value 0.995 | S. cerevisiae deletion strains, locus YJL187C, strain SWE1 (second series), stronger effect = lower value 1 | S. cerevisiae deletion strains, locus YJR043C, strain POL32, stronger effect = lower value 1.01 | S. cerevisiae deletion strains, locus YJR066W, strain TOR1, stronger effect = lower value 0.913 | S. cerevisiae deletion strains, locus YJR075W, strain HOC1, stronger effect = lower value 0.98 | S. cerevisiae deletion strains, locus YKL009W, strain mrt4, stronger effect = lower value 0.95 | S. cerevisiae deletion strains, locus YKL068W, stronger effect = lower value 0.998 | S. cerevisiae deletion strains, locus YKL085W, strain MDH1 (second series), stronger effect = lower value 0.987 | S. cerevisiae deletion strains, locus YKL085W, strain MDH1, stronger effect = lower value 0.987 | S. cerevisiae deletion strains, locus YKL190W, strain CNB1, stronger effect = lower value 0.99 | S. cerevisiae deletion strains, locus YKR001C, strain vps1, stronger effect = lower value 0.988 | S. cerevisiae deletion strains, locus YLR039C, strain RIC1, stronger effect = lower value 0.983 | S. cerevisiae deletion strains, locus YLR058C, strain SHM2, stronger effect = lower value 0.967 | S. cerevisiae deletion strains, locus YLR102C, strain apc9, stronger effect = lower value 0.993 | S. cerevisiae deletion strains, locus YLR113W, strain HOG1, stronger effect = lower value 0.956 | S. cerevisiae deletion strains, locus YLR262C, strain YPT6, stronger effect = lower value 0.937 | S. cerevisiae deletion strains, locus YLR268W, strain sec22, stronger effect = lower value 1.07 | S. cerevisiae deletion strains, locus YLR330W, strain CHS5, stronger effect = lower value 0.977 | S. cerevisiae deletion strains, locus YLR342W, strain FKS1 (second series), stronger effect = lower value 0.985 | S. cerevisiae deletion strains, locus YLR371W, strain rom2, stronger effect = lower value 0.972 | S. cerevisiae deletion strains, locus YLR418C, strain cdc73, stronger effect = lower value 0.956 | S. cerevisiae deletion strains, locus YML016C, strain PPZ1, stronger effect = lower value 0.978 | S. cerevisiae deletion strains, locus YML032C, strain rad52, stronger effect = lower value 1 | S. cerevisiae deletion strains, locus YML124C, strain tub3, stronger effect = lower value 0.985 | S. cerevisiae deletion strains, locus YMR078C, strain ctf18, stronger effect = lower value 0.987 | S. cerevisiae deletion strains, locus YMR223W, strain ubp8, stronger effect = lower value 0.971 | S. cerevisiae deletion strains, locus YMR263W, strain SAP30, stronger effect = lower value 0.978 | S. cerevisiae deletion strains, locus YMR307W, strain GAS1, stronger effect = lower value 1.01 | S. cerevisiae deletion strains, locus YNL067W, strain RPL9B, stronger effect = lower value 1.01 | S. cerevisiae deletion strains, locus YNL128W, strain TEP1, stronger effect = lower value 0.968 | S. cerevisiae deletion strains, locus YNL153C, strain GIM3, stronger effect = lower value 1 | S. cerevisiae deletion strains, locus YNL183C, strain NPR1, stronger effect = lower value 0.9 | S. cerevisiae deletion strains, locus YNL233W, strain BNI4, stronger effect = lower value 0.996 | S. cerevisiae deletion strains, locus YNL250W, strain rad50, stronger effect = lower value 0.987 | S. cerevisiae deletion strains, locus YNL271C, strain bni1, stronger effect = lower value 0.999 | S. cerevisiae deletion strains, locus YNL298W, strain CLA4, stronger effect = lower value 0.99 | S. cerevisiae deletion strains, locus YNL307C, strain MCK1, stronger effect = lower value 0.983 | S. cerevisiae deletion strains, locus YNL322C, strain KRE1, stronger effect = lower value 0.982 | S. cerevisiae deletion strains, locus YNR052C, strain pop2, stronger effect = lower value 1.01 | S. cerevisiae deletion strains, locus YOL006C, strain TOP1, stronger effect = lower value 0.966 | S. cerevisiae deletion strains, locus YOL012C, strain htz1 1.08 | S. cerevisiae deletion strains, locus YOL147C, strain pex11, stronger effect = lower value 0.987 | S. cerevisiae deletion strains, locus YOR061W, strain CKA2, stronger effect = lower value 0.974 | S. cerevisiae deletion strains, locus YOR069W, strain VPS5, stronger effect = lower value 0.986 | S. cerevisiae deletion strains, locus YOR136W, strain idh2, stronger effect = lower value 0.981 | S. cerevisiae deletion strains, locus YOR144C, strain elg1, stronger effect = lower value 0.991 | S. cerevisiae deletion strains, locus YOR184W, strain ser1, stronger effect = lower value 0.974 | S. cerevisiae deletion strains, locus YOR231W, strain MKK1, stronger effect = lower value 0.964 | S. cerevisiae deletion strains, locus YOR316C, strain cot1, stronger effect = lower value 0.992 | S. cerevisiae deletion strains, locus YPL055C, strain LGE1, stronger effect = lower value 0.963 | S. cerevisiae deletion strains, locus YPL241C, strain CIN2, stronger effect = lower value 0.989 | S. cerevisiae deletion strains, locus YPL256C, strain CLN2, stronger effect = lower value 0.961 | S. cerevisiae deletion strains, locus YPR119W, strain clb2, stronger effect = lower value 0.987 | S. cerevisiae deletion strains, locus YPR141C, strain kar3, stronger effect = lower value 0.979 | S. cerevisiae deletion strains, locus YPR163C, strain tif3, stronger effect = lower value 0.992 | S. cerevisiae deletion strains, locus YPR167C, strain met16, stronger effect = lower value 0.997 | S. cerevisiae deletion strains, strain wtn01, stronger effect = lower value 1.01 | S. cerevisiae strains, strain wild type, stronger effect = lower value 0.98
